24 molecules from PubChem BioAssay (EPA / NIEHS) can be followed below.

The structures appear in SMILES notation. Records with an inconclusive call do not appear. Activity calls are given as the source filed them. Rule for the calls, unless noted: active = hit-call score of the fitted dose curve at least 0.9, where 1 is the maximum; inconclusive = response in the unintended direction; inactive = score below 0.9.

The nature of assay [1]: CCTE_Shafer_MEA_dev_burst_duration_mean: CCTE's Neural Network Formation Assay for Mean Burst Duration, Shafer Lab (AID 2284045; active = hit-call score of the fitted dose curve at least 0.9, where 1 is the maximum; inactive = score below 0.9;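 for AC50: curve fitted for loss meaning shorter burst duration than DMSO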). In a few lines: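 Mean single-electrode burst duration (first to last spike), averaged over bursting electrodes per well, then integrated as area-under-curve across recordings at days 5, 7, 9 and 12. Rat cortical cultures on MEAs, compound present from plating, refreshed at feeds.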

The nature of assay [2]: CCTE_Shafer_MEA_dev_interburst_interval_mean: CCTE's Neural Network Formation Assay for Mean Interburst Interval, Shafer Lab (AID 2284046; active = hit-call score of the fitted dose curve at least 0.9, where 1 is the maximum; inactive = score below 0.9;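 note: well-mean interburst interval of bursting electrodes as AUC over four recording days; curve fitted for decrease in interburst interval relative to DMSO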). In short, it runs like this:
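Developing rat cortical networks on 48-well MEAs receive compound from the day of plating. Burst intervals from each active electrode are averaged per well, and AUC over the recording days is fitted in the negative direction against DMSO.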

Assay [3] is described as follows: CCTE_Shafer_MEA_dev_inter_network_spike_interval_mean: CCTE's Neural Network Formation Assay for Mean Inter-network Spike Interval, Shafer Lab (AID 2284047; active = hit-call score of the fitted dose curve at least 0.9, where 1 is the maximum; inactive = score below 0.9;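 for AC50: potency for a decrease in mean inter-network spike interval below DMSO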). In short, it runs like this:
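Rat cortical cultures, 1.5 x 10^5 cells/well on 48-well MEA plates; continuous exposure days 0–12, medium and compound refreshed DIV 5, 9. Mean time between consecutive network-spike peaks; AUC across DIV 5/7/9/12; DMSO baseline, negative fitting direction.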

The nature of assay [4]: CCTE_Shafer_MEA_dev_network_spike_number: CCTE's Neural Network Formation Assay for Number of Network Spikes, Shafer Lab (AID 2284048; active = hit-call score of the fitted dose curve at least 0.9, where 1 is the maximum; inactive = score below 0.9;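 note: synchronized bursts across electrodes counted on days 5 7 9 12 and integrated as AUC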;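 for AC50: fit as a loss of signal meaning fewer network spikes than DMSO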). In a few lines:
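Number of network spikes (coordinated firing across electrodes) recorded on days 5, 7, 9 and 12 and summarised as area under the curve. Rat cortical cultures on MEA, continuous compound exposure with full medium/treatment exchange at DIV 5 and 9.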

Assay [5] in a line: CCTE_Shafer_MEA_dev_network_spike_peak: CCTE's Neural Network Formation Assay for Mean Number of Electrodes in Network Spike, Shafer Lab (AID 2284049; active = hit-call score of the fitted dose curve at least 0.9, where 1 is the maximum; inactive = score below 0.9;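 for AC50: fitted for loss of signal meaning fewer electrodes in network spikes than DMSO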). In short, it runs like this:
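Rat cortical primary culture, 1.5 x 10^5 cells/well, 48-well MEA (16 electrodes/well). Dosing day 0 through DIV 12, full media/compound exchange DIV 5, 9. AxIS adaptive spike detection; AUC over days 5/7/9/12; loss-of-signal vs DMSO.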

The nature of assay [6]: CCTE_Shafer_MEA_dev_spike_duration_mean: CCTE's Neural Network Formation Assay for Mean Spike Duration, Shafer Lab (AID 2284051; active = hit-call score of the fitted dose curve at least 0.9, where 1 is the maximum; inactive = score below 0.9;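 for AC50: potency for a decrease in mean network spike duration versus DMSO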). In a few lines: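 Readout is the average length of network spikes, clustered firing across electrodes, summed over DIV 5, 7, 9 and 12 as area under the curve. Neurons from rat cortex developed networks on MEA plates under continuous 12-day exposure.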

A short description of assay [7]: CCTE_Shafer_MEA_dev_network_spike_duration_std: CCTE's Neural Network Formation Assay for Standard Deviation of Network Spike Duration, Shafer Lab (AID 2284052; active = hit-call score of the fitted dose curve at least 0.9, where 1 is the maximum; inactive = score below 0.9;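 note: hits are decreases in network spike duration SD versus DMSO vehicle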). In short, it runs like this: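 Read-out is the trapezoidal area-under-the-curve across recordings made on days 5, 7, 9 and 12, fitted in the negative direction against DMSO baseline. Neurons were primary rat cortical cells treated from day 0, with treatment renewed at each feed.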

A short description of assay [8]: CCTE_Shafer_MEA_dev_per_network_spike_spike_number_mean: CCTE's Neural Network Formation Assay for Mean Number of Spikes in a Network Spike, Shafer Lab (AID 2284053; active = hit-call score of the fitted dose curve at least 0.9, where 1 is the maximum; inactive = score below 0.9;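 for AC50: fitted as decrease in spikes per network spike relative to DMSO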). In a few lines:
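Continuous twelve-day exposure of developing rat cortical networks grown over 16 microelectrodes per well; spontaneous firing is captured at four time points, and the per-network-spike spike number is integrated over development by trapezoidal AUC.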

Assay [9] is described as follows: CCTE_Shafer_MEA_dev_per_network_spike_spike_percent: CCTE's Neural Network Formation Assay for Percent of Spikes in a Network Spike, Shafer Lab (AID 2284054; active = hit-call score of the fitted dose curve at least 0.9, where 1 is the maximum; inactive = score below 0.9). In a few lines:
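Metric: fraction of spikes falling in a 0.05 s window at network-spike peaks. Recordings were made on days 5, 7, 9 and 12 and collapsed by trapezoidal AUC. Cultures were rat cortical neurons on MEA plates, dosed continuously from plating, re-dosed at media changes.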

Assay [10] in a line: CCTE_Shafer_MEA_dev_LDH: CCTE's Lactate Dehydrogenase Assay for Cytotoxicity in the Neural Network Formation Assay, Shafer Lab (AID 2284068).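 Note: exposure for twelve days from plating with re-dosing on DIV 5 and 9.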 In short, it runs like this: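 Cytotoxicity companion to network-formation recordings: rat cortical neurons received compound over 12 days of development, re-dosed at DIV 5 and 9 feeds. Viability was inferred from LDH enzyme activity relative to DMSO.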

A short description of assay [11]: CCTE_Shafer_MEA_dev_AB: CCTE's Alamar Blue Assay for Cytotoxicity in the Neural Network Formation Assay, Shafer Lab (AID 2284083).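 Note: twelve days of exposure from plating with re-dosing on DIV 5 and 9.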 In short, it runs like this:
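Fluorescent resazurin reduction serves as the viability read-out, with DMSO as negative control and baseline. Cells were primary rat cortical neurons grown on MEA plates and dosed from day 0 to day 12, treatment renewed on DIV 5 and 9.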
Background: The colour change of resazurin is a common sign of viable cells or microbes.

A short description of assay [12]: CCTE_Shafer_MEA_dev_mutual_information_norm: CCTE's Neural Network Formation Assay for Mutual Information Normalization, Shafer Lab (AID 2284091; active = hit-call score of the fitted dose curve at least 0.9, where 1 is the maximum; inactive = score below 0.9;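 for AC50: mutual information between electrodes summarised as area under curve across four recording days; potency is for a decrease in mutual information relative to DMSO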). In a few lines:
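Shared information across electrodes, tracked on days 5, 7, 9 and 12 of network development and collapsed as trapezoidal area under the curve. Rat cortical cultures were treated continuously from plating, with treatment renewed at feeds on DIV 5 and 9; DMSO baseline, negative-direction fit.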

Assay [13] is described as follows: CCTE_Shafer_MEA_dev_correlation_coefficient_mean: CCTE's Neural Network Formation Assay for Mean Correlation Coefficient, Shafer Lab (AID 2284093; active = hit-call score of the fitted dose curve at least 0.9, where 1 is the maximum; inactive = score below 0.9;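 for AC50: well mean pairwise spike train correlation integrated as AUC over recording days 5 to 12; potency fitted for loss of correlation relative to DMSO vehicle wells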). In a few lines:
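Read-out: well-mean correlation coefficient of spike trains between electrode pairs, collapsed over four recording days as trapezoidal area-under-the-curve. Developing rat cortical neuron networks grown on MEAs received test chemical continuously from plating.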

A short description of assay [14]: IUF_NPC1b_proliferation_BrdU_72hr: Leibniz Research Institute for Environmental Medicine (IUF) 72-hour Neural Progenitor Cell Bromodeoxyuridine (BrdU) Proliferation Assay (NPC1b) (AID 2284207; active = hit-call score of the fitted dose curve at least 0.9, where 1 is the maximum; inactive = score below 0.9). In short, it runs like this:
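Human fetal cortex-derived (GW 16-19) neural progenitor spheres, 0.25-0.35 mm, one per well in EGF/FGF proliferation medium, exposed to compound for 72 h at 37C, pH 7.2-7.6. BrdU incorporation over the final 16 h read by luminescence ELISA, relative to DMSO.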

The nature of assay [15]: IUF_NPC1a_proliferation_area_72hr: Leibniz Research Institute for Environmental Medicine (IUF) 72-hour Neural Progenitor Cell Proliferation Area Assay (NPC1a) (AID 2284208; active = hit-call score of the fitted dose curve at least 0.9, where 1 is the maximum; inactive = score below 0.9). In a few lines:
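Measured in 3D suspension: each well held one primary hNPC sphere grown with EGF and FGF at pH 7.2-7.6. Compound stayed on for 72 h, then area was imaged; spheres lacking growth factors defined reduced proliferation.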

Assay [16] is described as follows: IUF_NPC1_viability_72hr: Viability Assessment at 72 hours in the Leibniz Research Institute for Environmental Medicine (IUF) Neural Progenitor Cell Proliferation Assay (NPC1) (AID 2284209; active = hit-call score of the fitted dose curve at least 0.9, where 1 is the maximum; inactive = score below 0.9). In a few lines:
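Alamar blue fluorescence (RFU) after 72 h exposure, normalized to DMSO baseline. hNPC spheres from GW 16-19 fetal cortex, single sphere per well in growth-factor medium; no compound renewal.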

Assay [17] can be described thus: CCTE_Shafer_MEA_acute_LDH: CCTE's Lactate Dehydrogenase Assay for Cytotoxicity in the Neural Acute Assay, Shafer Lab (AID 2284086).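 Note: active means LDH release rises above DMSO vehicle level.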 In a few lines: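 LDH absorbance at 490 nm in medium taken right after 40-min compound exposure; rat primary cortical neuron networks on MEA plates, days post-plating 13 or 15. Increase over DMSO baseline scored as cytotoxicity.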
For another assay, the system named is DIO2 (gene 1734). Put plainly: CCTE_GLTED_hDIO2: CCTE's human Deiodinase 2 (DIO2) Inhibition Assay, Great Lakes Toxicology and Ecology Division (GLTED) Lab (AID 2284050). In short, it runs like this: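 Readout: absorbance from Sandell-Kolthoff detection of free iodide released by human DIO2 during a 3 h incubation with chemical. Cell-free format, n=3; activity fitted relative to DMSO negative control.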

Another assay deals with DIO3 (gene 1735). Nature of the assay: CCTE_GLTED_hDIO3: CCTE's human Deiodinase 3 (DIO3) Inhibition Assay, Great Lakes Toxicology and Ecology Division (GLTED) Lab (AID 2284055).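 Note: potency is for inhibition seen as loss of released iodide signal.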 In a few lines: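 hDIO3 (adenovirus-expressed) + test chemical, 3 h incubation; free iodide quantified by Sandell-Kolthoff reaction, absorbance read-out. DMSO negative control, n=3.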
A short description of assay [18]: CCTE_Shafer_MEA_acute_AB: CCTE's Alamar Blue Assay for Cytotoxicity in the Neural Acute Assay, Shafer Lab (AID 2284069).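 Note: active compounds lower the viability signal compared with DMSO wells.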 In short, it runs like this: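 Metabolic activity in chemically exposed rat cortical neurons (MEA cultures, day 13/15 post-plating) measured via CellTiter Blue resazurin reduction, 544/590 nm fluorescence; fitted relative to DMSO, with signal loss indicating reduced viability.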

Turning to `N#Cc1ccc(CC(=NNC(=O)Nc2ccc(OC(F)(F)F)cc2)c2cccc(C(F)(F)F)c2)cc1`, the AC50 is 0.358 µM (active) in assay [1]; 0.0632 µM (active) in assay [2]; 0.634 µM (active) in [3]; 0.763 µM (active) in assay [4]; 1.12 µM (active) in assay [5]; 0.685 µM (active) in assay [6]. Further, the AC50 was 0.525 µM (active) in [7]; 1.08 µM (active) in assay [8]; 15 µM (active) in assay [10]; 0.672 µM (active) in assay [12]; 2.8 µM (active) in assay [13]. The molecule was called inactive in assay [9], in assay [11], in assay [14], in assay [15] and in assay [16].

Consider `OC1OC[C@@H](O)[C@H](O)[C@H]1O` (stereo partly specified), for which, in assay [17], the call was inactive.

For the molecule `CCCCCCCCCCCCCCCC(=O)OC[C@H](O)[C@H]1OC(=O)C(O)=C1O`, the results for the AC50 in the assay with DIO2 (gene 1734) and with DIO3 (gene 1735) were 27.5 µM (active) and 4.09 µM (active), respectively.

`CC[Si](OC(C)=O)(OC(C)=O)OC(C)=O`: in [17], the call was inactive.

Turning to `O=Nc1ccc(Nc2ccccc2)cc1`, the AC50 in the assay with DIO2 (gene 1734) was 64.2 µM (active); with DIO3 (gene 1735), 55.1 µM (active).

As to `CN(C)C(=N)N=C(N)N`, the molecule was called inactive in [1], in assay [2], in assay [3], in assay [4], in assay [5] and in [6]. For the same molecule, the molecule was classed as inactive in [7], in assay [8], in assay [9], in [10], in [11] and in [17]. Moreover, the molecule was classed as inactive in [12], in assay [13], in assay [14], in assay [15] and in assay [16].

Consider `CCC(=O)OCc1ccccc1`, for which the result in [17] was inactive.

On to `c1ccc2c(c1)c1cccc3ccc4cccc2c4c31`, for which the outcome in assay [1], in assay [2], in [4], in assay [5], in assay [6] and in assay [7] was inactive. Besides, the outcome in assay [8], in assay [9], in assay [10], in assay [11], in assay [12] and in assay [13] was inactive. The AC50 in assay [3] is 18.6 µM (active).

With `CC(C)=CCCC(C)=CCCC(C)=CCO`, the half-maximal activity concentration (AC50) in the assay on DIO2 (gene 1734) was 28.5 µM (active); in the assay on DIO3 (gene 1735), 17.9 µM (active).

With `CC(=O)[C@H]1CC[C@H]2[C@@H]3CC=C4C[C@@H](O)CC[C@]4(C)[C@H]3CC[C@]12C`, the molecule was classed as inactive in [17].

`CCC(=O)/C=C/C1C(C)=CCCC1(C)C` (stereo unspecified): the figures for the AC50 in the assay on DIO2 (gene 1734) and with DIO3 (gene 1735) were 93.1 µM (active) and 56.6 µM (active), respectively.

As for `CCCCCCCCC=O`, the outcome in [18] and in assay [17] was inactive.

As to `O=C(Oc1ccccc1)c1ccc(O)cc1`, the half-maximal activity concentration (AC50) with DIO2 (gene 1734) was 72.2 µM (active); in the assay with DIO3 (gene 1735), 52.9 µM (active).

As to `CC(=O)OCCC(C)CC(C)(C)C` (stereo unspecified), the call in assay [17] was inactive.

Regarding `OC[C@H]1O[C@H](O[C@]2(CCl)O[C@H](CCl)[C@@H](O)[C@@H]2O)[C@H](O)[C@@H](O)[C@H]1Cl`, the molecule was classed as inactive in [18] and in assay [17].

As to `CC(C)(COC(=O)c1ccccc1)COC(=O)c1ccccc1`, the call in assay [18] and in [17] was inactive.

As for `C[C@H]1C[C@@H]2[C@H]([C@@H](O)C[C@@]3(C)[C@H]2CC[C@]3(O)C(=O)CO)[C@@]2(C)C=CC(=O)C=C12`, the outcome in assay [18] and in assay [17] was inactive.

Turning to `C=C[Si](OCC)(OCC)OCC`, the outcome in assay [18] and in assay [17] was inactive.

For `CCCCCCCCCCCCCC(=O)O`, the concentration at half-maximal activity (AC50) is 100 µM (active) with DIO2 (gene 1734) and 156 µM (active) with DIO3 (gene 1735).

In the case of `Cc1cc(C2(c3cc(C)c(O)cc3C)OS(=O)(=O)c3ccccc32)c(C)cc1O`, the outcome in [18] and in [17] was inactive.

In the case of `COc1cc(C=O)ccc1OC(=O)C(C)C`, in assay [17], the molecule was classed as inactive.

Turning to `C=CCOC(=O)CCC1CCCCC1`, the result in assay [17] was inactive.

For the molecule `CCCCCCCCCCCCN`, in the assay on DIO2 (gene 1734), the molecule was classed as inactive. For the same molecule, the AC50 in the assay with DIO3 (gene 1735) is 141 µM (active).

For `NCCNCCN`, the result in [18] and in assay [17] was inactive.

What is called AC50 is the concentration giving half of the maximal activity seen.
